Experimental data: PubChem BioAssay AID1159580 (chemical genetic matrix, 2015)
Values joined by “and” are separate entries in the source; they are usually repeats but may differ in a detail not shown here. Equal entries are not always repeated. Out of some 5,500 compounds screened, about 2,000 (36%) were called active. About 18% were inconclusive and are not listed. Rule as the data show it: active = normalized growth mostly below about 0.91 (no sharp cut-off); inconclusive = no clear call, values can overlap the other calls; inactive = mostly above about 0.92. Some of the results follow.

Test: chemical genetic growth profiling, strain panel (AID 1159580);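 also: tested at 20 µM; growth read once vehicle control cultures reached saturation at 30 °C; 1 = growth at the plate median or of vehicle wells; lower values mean less growth of the strain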
Conditions: S. cerevisiae deletion strains, growth OD

Measured: normalized growth

CC1=C(C(C)O)C2=NC1C=c1[nH]c(c(C)c1C(C)O)=Cc1[nH]c(c(CCC(=O)O)c1C)C=c1[nH]c(c(C)c1CCC(=O)O)=C2 (configuration not stated)
inactive: locus YAL013W, strain DEP1, stronger effect = lower value 0.937 | locus YAL021C, strain ccr4, stronger effect = lower value 0.982 | locus YAL026C, strain drs2, stronger effect = lower value 0.988 | locus YAL030W, strain snc1, stronger effect = lower value 0.995 | locus YBL061C, strain skt5, stronger effect = lower value 0.986 | locus YBR009C, strain hhf1, stronger effect = lower value 0.986 | locus YBR021W, strain FUR4, stronger effect = lower value 0.998 | locus YBR023C, strain chs3, stronger effect = lower value 0.986 | locus YBR171W, strain sec66, stronger effect = lower value 0.994 | locus YBR229C, strain ROT2, stronger effect = lower value 1 | locus YBR231C, strain swc5, stronger effect = lower value 0.988 | locus YBR279W, strain paf1, stronger effect = lower value 1.01 | locus YCL011C, strain gbp2, stronger effect = lower value 0.994 | locus YCL016C, strain dcc1, stronger effect = lower value 0.986 | locus YCL029C, strain bik1, stronger effect = lower value 1.02 | locus YCL061C, strain MRC1, stronger effect = lower value 0.989 | locus YCL069W, strain vba3, stronger effect = lower value 0.99 | locus YCR088W, strain abp1, stronger effect = lower value 0.985 | locus YDL005C, strain med2, stronger effect = lower value 0.995 | locus YDL035C, strain GPR1, stronger effect = lower value 0.976 | locus YDL040C, strain nat1, stronger effect = lower value 0.998 | locus YDL074C, strain BRE1, stronger effect = lower value 0.956 | locus YDL101C, strain DUN1, stronger effect = lower value 0.999 | locus YDL185W, strain tfp1, stronger effect = lower value 1 | locus YDL192W, strain arf1, stronger effect = lower value 0.989 | locus YDR001C, strain nth1, stronger effect = lower value 1 | locus YDR069C, strain doa4, stronger effect = lower value 0.999 | locus YDR101C, strain arx1, stronger effect = lower value 1.01 | locus YDR137W, strain rgp1, stronger effect = lower value 1.04 | locus YDR150W, strain NUM1, stronger effect = lower value 0.997 | locus YDR159W, strain sac3, stronger effect = lower value 0.946 | locus YDR162C, strain NBP2, stronger effect = lower value 0.897 | locus YDR195W, strain ref2 0.935 | locus YDR297W, strain sur2, stronger effect = lower value 0.986 | locus YDR318W, strain mcm21, stronger effect = lower value 1.01 | locus YDR334W, strain swr1, stronger effect = lower value 0.993 | locus YDR335W, strain msn5, stronger effect = lower value 1 | locus YDR388W, stronger effect = lower value 1.02 | locus YDR392W, strain spt3, stronger effect = lower value 0.839 | locus YDR502C, strain sam2, stronger effect = lower value 0.977 | locus YEL003W, strain gim4, stronger effect = lower value 0.977 | locus YEL037C, strain rad23, stronger effect = lower value 1 | locus YEL061C, strain CIN8 (second series), stronger effect = lower value 0.996 | locus YEL061C, strain CIN8, stronger effect = lower value 0.995 | locus YER015W, strain faa2, stronger effect = lower value 1.01 | locus YER016W, strain bim1, stronger effect = lower value 0.989 | locus YER110C, stronger effect = lower value 1.03 | locus YER111C, strain swi4, stronger effect = lower value 0.986 | locus YER155C, strain BEM2 (second series), stronger effect = lower value 0.998 | locus YER155C, strain BEM2, stronger effect = lower value 0.995 | locus YER167W, strain BCK2, stronger effect = lower value 0.96 | locus YFR010W, strain ubp6, stronger effect = lower value 0.999 | locus YGL078C, strain dbp3, stronger effect = lower value 1.03 | locus YGL086W, strain mad1, stronger effect = lower value 0.968 | locus YGL167C, strain pmr1, stronger effect = lower value 0.995 | locus YGL173C, strain kem1, stronger effect = lower value 0.983 | locus YGL227W, strain vid30, stronger effect = lower value 0.993 | locus YGL240W, strain doc1, stronger effect = lower value 0.945 | locus YGL248W, strain PDE1, stronger effect = lower value 1.01 | locus YGL253W, strain hxk2, stronger effect = lower value 1 | locus YGR078C, strain PAC10, stronger effect = lower value 0.984 | locus YGR135W, strain pre9, stronger effect = lower value 0.973 | locus YGR252W, strain gcn5, stronger effect = lower value 1 | locus YHR013C, strain ard1, stronger effect = lower value 0.931 | locus YHR027C, strain rpn1, stronger effect = lower value 1 | locus YHR030C, strain SLT2, stronger effect = lower value 1.01 and 1.06 | locus YHR079C, strain IRE1 (second series), stronger effect = lower value 1.01 | locus YHR079C, strain IRE1, stronger effect = lower value 1.05 | locus YHR094C, strain hxt1, stronger effect = lower value 1.02 | locus YHR129C, strain ARP1, stronger effect = lower value 1 | locus YHR142W, strain chs7, stronger effect = lower value 1.01 | locus YHR200W, strain rpn10, stronger effect = lower value 0.986 | locus YIL066C, strain RNR3, stronger effect = lower value 0.98 | locus YIL073C, strain SPO22, stronger effect = lower value 1.12 | locus YIL125W, strain kgd1, stronger effect = lower value 1.02 | locus YIR030C, strain dcg1, stronger effect = lower value 1.01 | locus YJL092W, strain hpr5, stronger effect = lower value 0.992 | locus YJL095W, strain BCK1 (second series), stronger effect = lower value 0.994 | locus YJL095W, strain BCK1, stronger effect = lower value 0.982 and 1.06 | locus YJL115W, strain asf1, stronger effect = lower value 0.977 | locus YJL129C, strain trk1, stronger effect = lower value 0.949 | locus YJL134W, strain LCB3, stronger effect = lower value 1 | locus YJL154C, strain vps35, stronger effect = lower value 0.995 | locus YJL164C, strain tpk1, stronger effect = lower value 0.986 | locus YJL166W, strain qcr8, stronger effect = lower value 0.966 | locus YJL168C, strain set2, stronger effect = lower value 1 | locus YJL187C, strain SWE1 (second series), stronger effect = lower value 1
